Hits are enriched below; roughly 12% of the tested compounds scored in any of these assays.
L3MBTL1 block: L3MBTL1 (human) inhibition; Q9Y468; AlphaScreen L3MBTL1–H3K9me1 peptide binding; Potency, µM (highest dose often 57.1 µM), without a hit: at the top dose activity, negative = inhibition, usual class: inhibitors; 230,000 tested, 0.66% active; AID 485360; also: % is scaled to controls: 0 for no effect and ±100 for the full control effect; nearly all actives have a fitted effect of over 60% in size
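L3MBTL1 50 nM + b-AHA-H3(1-15)K9me1 75 nM, 30 min RT; compound added, 30 min RT; streptavidin donor/Ni-chelate acceptor beads 10 ug/mL each final, 30 min RT dark; AlphaScreen read.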
BAZ2B inh: BAZ2B (human) inhibition. 360,000 tested, 4.4% active. Potency, µM (series often up to 114 µM), for the others: top-dose activity change, negative = inhibition, most hits filed as inhibitors. AlphaScreen BAZ2B-H3K14Ac peptide displacement. Q9UIF8; also: % is scaled to controls: 0 for no effect and ±100 for the full control effect; nearly all actives have a fitted effect of over 60% in size
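Multi-concentration screen (max 110 uM) measuring displacement of acetylated histone H3 peptide from BAZ2B by AlphaScreen, using 50 nM protein, 50 nM peptide and 10 ug/mL streptavidin donor plus Ni-chelate acceptor beads.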
JMJD2A Tudor: blocks the human JMJD2A Tudor domain. O75164. AlphaScreen JMJD2A-Tudor / H3K4me3 peptide binding. Potency, µM (series often up to 114 µM), without a hit: at the top dose activity change, negative = inhibition, most hits filed as inhibitors. 390,000 tested, 4.4% active. AID 504339; also: % is scaled to controls: 0 for no effect and ±100 for the full control effect; nearly all actives have a fitted effect of over 50% in size
G9a block: inhibitors of human histone lysine methyltransferase G9a. G9a H3K9 monomethylation, AlphaScreen, 2 h. Potency, µM (series often up to 102 µM), for inactives: top-dose activity, negative = inhibition, usual class: inhibitors. 350,000 tested, 8.8% active. AID 504332; also: % is scaled to controls: 0 for no effect and ±100 for the full control effect; nearly all actives have a fitted effect of over 75% in size
Target sequence (Q96KQ7 913-1193 limits assumed): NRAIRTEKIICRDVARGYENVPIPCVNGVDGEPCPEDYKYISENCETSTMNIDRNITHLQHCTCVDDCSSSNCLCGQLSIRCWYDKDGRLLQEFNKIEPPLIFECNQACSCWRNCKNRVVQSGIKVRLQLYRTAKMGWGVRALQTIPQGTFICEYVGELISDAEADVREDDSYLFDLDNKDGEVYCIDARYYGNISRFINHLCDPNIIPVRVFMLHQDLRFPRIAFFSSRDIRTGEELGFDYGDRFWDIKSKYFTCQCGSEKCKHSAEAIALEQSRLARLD
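Compounds were preincubated with 20 nM G9a for 15 min, after which biotinylated H3K9 peptide (500 nM) and SAM (20 uM) started a 2 h room-temperature reaction. Monomethylated product was quantified by antibody-based AlphaScreen chemiluminescence.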
Sfp PPTase inh: blocks B. subtilis Sfp PPTase activity; AID 1490; Potency, µM, for the others: largest response in the series, negative = inhibition, most hits filed as inhibitors; 310,000 tested, 3.5% active; Q9F4F7; Biochemical Sfp PPTase activity, qHTS;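 also: the enzyme is Sfp with the accession as filed and its product quenches rhodamine fluorescence; 0% = enzyme reaction without inhibitor and -100% = no enzyme wells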
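After 15 min at room temperature with compound, 15 nM Sfp received 5 uM rhodamine-CoA plus 12.5 uM BHQ-2-ybbR (50 mM Hepes pH 7.6, 10 mM MgCl2). Rate came from the fluorescence difference over 30 min, ex 525/em 598 nm.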
HP1b chromo inh: inhibitors of HP1-beta chromodomain binding to methylated histone tails; P83916; AlphaScreen HP1-beta / biotin-H3K9me3 peptide binding; Potency, µM (titrated, usually from 114 µM), inactives show at the highest dose activity change, negative = inhibition, actives largely listed as inhibitors; 390,000 tested, 0.56% active; AID 540317; also: nearly all actives have a fitted effect of over 70% in size
Target sequence (P83916 whole entry, looked up): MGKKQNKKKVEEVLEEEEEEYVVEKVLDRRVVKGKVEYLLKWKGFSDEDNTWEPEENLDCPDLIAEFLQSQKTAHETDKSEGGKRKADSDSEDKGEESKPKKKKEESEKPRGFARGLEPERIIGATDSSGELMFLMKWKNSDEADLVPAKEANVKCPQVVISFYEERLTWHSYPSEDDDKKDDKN
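Compound inhibition of the preformed complex between 50 nM HP1-beta and 50 nM biotinylated H3K9me3 peptide was read by AlphaScreen. Buffer was PBS pH 7.4 with 0.01% Tween-20. Incubations ran 30 min at room temperature, with 10 ug/mL donor/acceptor beads.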
An asterisk follows results filed as active; ? = inconclusive; · = not tested or not shown; [ ] = dose if it differs, or a comment. Calls follow the shape of the dose curve; as a rule, active = well fitted curve in the direction sought with a large enough effect; inconclusive = small, poorly fitted or top-dose-only effect, or another doubt; inactive = no such curve, though single readings can be large; an effect the other way counts as inactive or inconclusive. Potency is read from the fitted curve at half-maximal effect.

SMILES	L3MBTL1 block	BAZ2B inh	JMJD2A Tudor	G9a block	Sfp PPTase inh	HP1b chromo inh
COc1cccc(OCC(O)CN2CCC(Cc3ccccc3)CC2)c1 (configuration not stated)	-3%	2%	4%	14%[2.33 µM]	-1%	27%
COc1cccc(NC(=O)CN2CCCN(S(=O)(=O)c3ccc(Br)cc3)CC2)c1	·	-20%	-15%	-6%[59 µM]	·	13%
NNC(=O)c1cn2ccccc2n1	-9%	18µM*	20µM*	3.2µM*	79µM*	28%
CC1=C(CC(=O)c2ccccc2)C(=O)c2ccccc2C1=O	?	22µM*	35µM*	32µM*	-20%	?
CCCc1cc(=O)n(-c2nc3ccccc3s2)[nH]1	14%	-12%	-10%	·	-1%	69%
COc1cc(/C=C2/C(=N)N3C(=NC2=O)SN=C3S(=O)(=O)C(C)C)ccc1OC(=O)c1ccco1	·	56µM*	-31%	40µM*	-2%	-7%[57 µM]
CCOC(=O)Cc1ccc(NC(=O)N2CCOc3ccc(C)cc32)cc1	·	-13%	-12%	-17%[59 µM]	·	39%
O=C1CN(C(=O)/C=C/c2ccco2)c2ccccc2N1	-27%	?	-11%[57.1 µM]	?	?	0%
CC(=O)N1N=C(c2cccc([N+](=O)[O-])c2)OC1c1ccc(Br)cc1 (configuration not stated)	?	?	?	45µM*	13%	-11%
COc1cc(NC(=O)c2nccnc2C(=O)O)cc(OC)c1	-7%	?	40µM*	22µM*	-6%	16%
O=C(O)CSc1cc(NS(=O)(=O)c2ccc(Cl)cc2)c2ccccc2c1O	·	50µM*	25µM*	4µM*	10µM*	20µM*
COc1ccc(-c2cc(C(=O)Nc3ccc(Cl)cc3Cl)c3ccccc3n2)cc1OC	8%	1%	-3%	15%	35µM*	29%
CCc1nc2c(sc3nc4c(cc32)COC(C)(C)C4)c(=O)n1Cc1ccco1	·	?	-27%	?	3.5µM*	-15%
Nc1nnc(SCC(=O)Nc2cc(S(=O)(=O)N3CCOCC3)ccc2N2CCCC2)s1	-5%	3%	-13%	-6%[59 µM]	·	38%
NC(=O)c1c(NC(=O)c2ccncc2)sc2c1CCCC2	·	1%	-18%	?	9%	29%
CN(C)c1ccc(-c2cncnc2NCc2cccs2)cc1	·	·	·	·	2%	·
Cc1c(NC(=O)c2cc3ccccc3oc2=O)c(=O)n(-c2ccccc2)n1C	·	-1%	-4%	25µM*	2%	9%
COc1ccc(Cc2nnc(C(=O)NCCCN3CCN(c4ccccc4F)CC3)o2)cc1OC	·	-31%	?	-30%[59 µM]	·	-27%
Cc1ccc(C)c(N2CCN(CCCNC(=O)Cn3ncc4c5ccccc5n(C)c4c3=O)CC2)c1	·	-23%	-21%	-1%[59 µM]	·	14%
CC(Oc1ccc(Cl)cc1Cl)C(=O)NCCN1CCOCC1 (configuration not stated)	8%	11%	6%	-5%	-9%	22%
C=CCNCCOCCOc1ccccc1-c1ccccc1	51%	79µM*	50µM*	·	-5%	-26%
CC(=O)Nc1ccc(C2=NNC(=NCC3CCCO3)SC2)cc1 (configuration not stated)	0%	1%	-26%	14µM*	40µM*	8%
CCOC(=O)C(=O)Cc1cccnn1	·	·	3.5µM*	·	·	?
Cc1cnc(NC(=O)CSc2nnc(COc3ccccc3)o2)s1	7%	-1%	-11%	9%	13%	43%
O=c1c2ccccc2c(C=NCc2ccccn2)c(O)n1-c1ccccc1Cl	·	?	?	?	-15%	-17%
SMILES	L3MBTL1 block	BAZ2B inh	JMJD2A Tudor	G9a block	Sfp PPTase inh	HP1b chromo inh
Cn1c(-c2cccc([N+](=O)[O-])c2)[n+](C)c2ccccc21	·	·	0%	6%	6%	26%
O=C(NCCOc1ccccc1-c1ccccc1)c1ccco1	6%	-15%	-11%	21%	10%	-25%
COc1ccc(S(=O)(=O)N(C)c2ccc(C(=O)N3CCN(C)CC3)cc2)cc1	·	-5%	3%	50µM*	6%	28%[57 µM]
CC(C)CCN1C(=O)c2ccc(C(=O)Nc3ccc(Br)cc3C(=O)O)cc2C1=O	4%	45µM*	56µM*	·	-7%	4%
Cn1c(=O)c2c(nc(CN3CCN(c4ccccc4)CC3)n2CCN2CCOCC2)n(C)c1=O	5%	-1%	-13%	50µM*	-3%	22%
COc1ccc(NC(=O)c2oc3ccccc3c2NC(=O)c2ccco2)c(OC)c1	6%	-1%	-16%	-23%[2.33 µM]	25µM*	30%
CC(C)N1CCN(Cc2cccc(-c3ccco3)c2)CC1CCO (configuration not stated)	?	-31%	-18%	25µM*	-4%	-12%
Cc1ccccc1OCC(=O)Nc1ccc2nc(SCC(=O)N3CCc4ccccc43)sc2c1	·	-4%	-16%	10%[59 µM]	·	54%
COc1cccc(-c2nc(CS(=O)(=O)CC(=O)NCCc3ccc(Cl)cc3)c(C)o2)c1	·	-16%	-16%	-32%[59 µM]	·	31%
COc1ccc(-c2cnnn2-c2ccc(NC(=O)c3ccccc3OC)cc2)cc1	·	-2%	-20%	-14%[59 µM]	·	16%
O=C1C(=O)N(CCN2CCOCC2)C(c2ccc([N+](=O)[O-])cc2)/C1=C(/O)c1ccc2c(c1)OCO2 (configuration not stated)	·	-11%	25µM*	·	-10%	21%
O=C(/C=C/c1ccc2c(c1)OCCO2)c1ccccc1	-3%	-1%	-16%	56%	-20%	47%
COc1cccc(C=Nc2ccc(N3CCOCC3)cc2)c1O	-9%	-35%	-21%	?	1%	13%
COC(=O)c1sccc1NC(=O)c1cccc(Cl)c1	·	·	14%	·	·	28%
CC[n+]1c(/C=C/c2c[nH]c3ccccc23)ccc2cc(C)ccc21	?	?	?	35µM*	?	-19%
CCCCOc1ccc(S(=O)(=O)n2nc(C)c(S(=O)(=O)N3CCCCCC3)c2C)cc1	·	-3%	-12%	-37%[59 µM]	·	25%[57 µM]
COc1ccc(-c2sc(Nc3ccccc3)n[n+]2-c2ccc(F)cc2)c(OC)c1OC	-3%	-22%[57.1 µM]	-32%	?	6%	24%
CC1CCC(NC(=O)c2ccc(CS(=O)(=O)c3c(Cl)cccc3Cl)o2)CC1 (configuration not stated)	·	-13%	-14%	8%[59 µM]	·	23%
COc1ccc(CNc2ccc3cn[nH]c3c2)c(OC)c1OC	·	?	?	8.9µM*	1%	-4%

Compound activity from PubChem.
